PLC-gamma1 inh: PLC-gamma1 (human) inhibition, primary screen. AID 720700. hit rate 0.84% among 370,000. inhibition, % at 12.2 µM. purified PLC-gamma1, fluorogenic substrate, fluorescence. P19174; in the data active means inhibition above about 9.5%
HGIII-sPLA2 inh: Inhibits HGIII-sPLA2 liposome hydrolysis, primary screen; hit rate 0.56% among 370,000; Q9NZ20; QFRET BODIPY PC-A2 liposome hydrolysis, fluorescence; inhibition, % at 12.2 µM;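 active means inhibition above mean plus 3 SD of compounds lying within the high and low control bounds, cut at about 19% in these data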;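 further: 0% = median of test compound wells and 100% = no enzyme DMSO wells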
PLCb3 inh: PLC-beta3 (human) inhibition, primary screen; hit rate 0.18% among 370,000; Purified PLC-beta3, fluorogenic substrate, fluorescence; AID 720704; inhibition, % at 12.2 µM; Q01970;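 further: 0% = median of compound wells on plate and 100% = full blocker control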
Target sequence (Q01970 whole entry, looked up): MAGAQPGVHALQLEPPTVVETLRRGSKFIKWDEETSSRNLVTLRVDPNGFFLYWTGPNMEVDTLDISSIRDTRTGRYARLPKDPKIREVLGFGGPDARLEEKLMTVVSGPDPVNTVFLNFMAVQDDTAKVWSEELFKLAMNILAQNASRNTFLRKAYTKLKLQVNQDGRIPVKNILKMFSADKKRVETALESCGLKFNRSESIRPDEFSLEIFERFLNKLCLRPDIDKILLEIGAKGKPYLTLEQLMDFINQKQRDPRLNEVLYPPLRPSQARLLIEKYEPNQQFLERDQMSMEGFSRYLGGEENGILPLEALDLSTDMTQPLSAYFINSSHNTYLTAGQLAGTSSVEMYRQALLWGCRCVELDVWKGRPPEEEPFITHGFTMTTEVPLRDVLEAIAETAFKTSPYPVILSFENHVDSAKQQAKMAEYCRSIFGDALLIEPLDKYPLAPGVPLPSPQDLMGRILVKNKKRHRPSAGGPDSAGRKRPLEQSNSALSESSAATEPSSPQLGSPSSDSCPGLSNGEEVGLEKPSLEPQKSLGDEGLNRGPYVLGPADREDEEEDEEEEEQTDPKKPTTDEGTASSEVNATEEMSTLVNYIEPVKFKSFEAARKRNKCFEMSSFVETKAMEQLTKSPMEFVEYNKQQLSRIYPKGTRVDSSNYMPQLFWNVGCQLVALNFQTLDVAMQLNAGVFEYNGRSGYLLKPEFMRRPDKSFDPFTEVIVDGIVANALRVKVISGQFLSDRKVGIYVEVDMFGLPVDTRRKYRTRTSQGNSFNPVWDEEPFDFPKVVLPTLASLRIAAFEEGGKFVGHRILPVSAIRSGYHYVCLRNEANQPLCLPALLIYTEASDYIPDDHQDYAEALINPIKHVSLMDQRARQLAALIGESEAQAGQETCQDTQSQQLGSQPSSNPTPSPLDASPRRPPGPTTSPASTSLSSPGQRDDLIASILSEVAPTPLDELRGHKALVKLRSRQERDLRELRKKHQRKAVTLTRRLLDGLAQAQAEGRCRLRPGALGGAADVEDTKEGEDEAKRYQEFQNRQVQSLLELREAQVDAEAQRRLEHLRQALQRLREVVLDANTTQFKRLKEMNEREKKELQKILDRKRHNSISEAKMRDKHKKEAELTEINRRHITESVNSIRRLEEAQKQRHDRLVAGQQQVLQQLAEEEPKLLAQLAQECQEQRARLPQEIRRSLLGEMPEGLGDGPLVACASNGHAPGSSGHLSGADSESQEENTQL
DAGLB inh: blocks human DAGLB lipase activity; AID 504411; inhibition, % at 5.17 µM; HEK293T DAGLB membrane lysate, EnzChek fluorogenic substrate; hit rate 0.059% among 340,000; Q8NCG7; in the data active means inhibition above about 34%;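 further: 0% = enzyme with vehicle and 100% = wells lacking enzyme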
PLCgamma1 ctr: inhibits human PLC-gamma1 in PLC-beta3 counter-screen; inhibition, % at 12.3 µM; purified PLC-gamma1, fluorogenic substrate, fluorescence; shares compounds with PLC-gamma1 inh; hit rate 3.1% among 3,300; in the data active means inhibition above about 9.5%
PLCb3 confirm: human PLC-beta3 inhibition, confirmation. AID 743261. hit rate 1% among 3,300. shares compounds with PLC-gamma1 inh. inhibition, % at 12.3 µM. purified PLC-beta3, fluorogenic substrate fluorescence
sPLA2 confirm: human GIII-sPLA2 inhibition, confirmation | hit rate 34% among 2,000 | inhibition, % at 12.2 µM | shares compounds with HGIII-sPLA2 inh | recombinant hGIII-sPLA2, BODIPY PC-A2 QFRET fluorescence;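 active means mean inhibition across triplicates above the hit cutoff set in the earlier primary screen, cut at about 19% in these data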;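 further: 0% = enzyme with DMSO and 100% = DMSO wells lacking enzyme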
535nm interf: optically interferes with 535nm fluorescence in sPLA2 counter-screen; shares compounds with HGIII-sPLA2 inh; hit rate 8.5% among 2,000; AID 743282; BODIPY FL product fluorescence interference, QFRET; inhibition, % at 12.2 µM;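 active means average inhibition above the solvent-only control mean plus 3 SD, cut at about 6% in these data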;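 further: 0% = DMSO with substrate plus product and 100% = DMSO with substrate alone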
BODIPY interf DR: 535nm optical interference dose response, HGIII-sPLA2 counter-screen | BODIPY FL product fluorescence interference, cell-free | shares compounds with HGIII-sPLA2 inh | IC50, µM | 240 tested, under 10 active;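 active means IC50 at or below 10 µM; inactive means IC50 above 10 µM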
Starred values were filed as active, the others as inactive; . = no result shown. Only some compounds are listed: those with a hit (about 1.5% of all), similar ones and a draw of the others. Unless noted, no stated cut-off is given here; in the data, active means inhibition above about 11%; inactive means the rest.

SMILES	PLC-gamma1 inh	HGIII-sPLA2 inh	PLCb3 inh	DAGLB inh	sPLA2 confirm	535nm interf	others
COc1cc2c(c(OC)c1OC)CC(=O)N(C)CC2	3	14	-2	-4	.	.
Cc1ccc(O)c(NC(=S)NC(=O)C(C)C)c1	8	21*	7	-2	11	-5
COc1cc(C)c2sc3ccccc3c(=O)c2c1NCCN(C)C	-9	20*	-14	11	17	-22
Cc1cc(C(F)F)n2nc(C(=O)Nc3cccc(S(=O)(=O)N4CCOCC4)c3)nc2n1	-5	6	-7	1	.	.
COC(=O)c1ccc(Nc2nnc(-c3ccc(C)c(S(=O)(=O)NCC4CCCO4)c3)c3ccccc23)cc1 (stereo not drawn)	-18	10	-19	1	.	.
Cc1cc(Cl)ccc1OCC(=O)N1CCCN(C(=O)COc2ccc(Cl)cc2C)CC1	10*	-13	4	2	.	.	PLCgamma1 ctr=-9;PLCb3 confirm=-4
CC(C)CNC(=O)/C=C/c1cccs1	6	22*	10	0	0	-2
N=C1C=CC(=C(c2ccc(N)cc2)c2ccc(N)cc2)C=C1	-11	21*	-20	21	17	-1
CCC1Sc2ccccc2N(CC(=O)NCCC(C)C)C1=O (stereo not drawn)	13*	-2	3	-2	.	.	PLCgamma1 ctr=-7;PLCb3 confirm=-2
COc1cccc(OC)c1OCCCCN1CCCC1	0	2	1	-7	.	.
Cc1cc(C)nc(N/N=C/c2cccc3ccccc23)n1	-5	19*	1	-3	-3	-2
CCN(CC)c1ccc(/C=N/NC(=S)NCc2ccccc2)c(O)c1	-64	36*	-83	12	25*	11*
COC(=O)[C@]12C[C@H](CC(=O)N3CCC(c4ccccc4)CC3)C(=O)N(Cc3ccco3)C1=C[C@H](C(C)C)O[C@@H]2C1CC1	3	-9	2	.	.	.
Nc1cc(=O)[nH]c(SCC(=O)Nc2cc(S(=O)(=O)N3CCOCC3)ccc2Cl)n1	0	-3	2	1	.	.
CCOC(=O)C1CCN(C(=O)CCn2c(=O)oc3ccccc32)CC1	9.6*	7	-2	-4	.	.	PLCgamma1 ctr=-4;PLCb3 confirm=-2
CCOC(=O)[C@H]1[C@H]2COc3cc(OC)ccc3[C@@H]2N2C(=O)c3ccc(F)cc3NC(=O)[C@@]12C	0	15	1	-3	.	.
CCC(=O)Nc1ccc2c(c1)C(=O)N(C)[C@@H]1CC[C@@H](CC(=O)NCCN3CCCCC3)O[C@H]1CO2	8	21*	-3	.	2	-5
O=C(Nc1cccc(O)c1)c1ccc(S(=O)(=O)N2CCCCCC2)cc1	11*	-26	-2	1	.	.	PLCgamma1 ctr=1;PLCb3 confirm=-4
CC1CCC(NC(=O)C(NS(=O)(=O)c2cccc3nsnc23)C(C)C)CC1 (stereo not drawn)	11*	86*	-3	-3	-4	-7	PLCgamma1 ctr=3;PLCb3 confirm=2
Cc1ccc(NC(=O)/C(C#N)=C/c2ccsc2)c(C)c1	5	0	11*	-4	.	.	PLCgamma1 ctr=-7;PLCb3 confirm=-3
CN(CC(=O)Nc1cccc(F)c1)C(=O)CCCc1cccs1	13*	1	10	-1	.	.	PLCgamma1 ctr=-1;PLCb3 confirm=0
COC(=O)[C@]1(CNS(=O)(=O)c2ccc(F)cc2)CC(=O)N(C)[C@@H]1c1ccccc1	-2	0	2	.	.	.
CC(C)Cc1c2c([nH]c(=S)c1C#N)CCCC2	-1	20*	-4	-3	30*	2	BODIPY interf DR=>122
Cc1ccc(F)cc1NC(=S)NCCc1ccccc1	11*	22*	3	-2	20*	-5	PLCgamma1 ctr=-2;PLCb3 confirm=-1
C[C@H](O)[C@@H]1CN2CCc3ccc(-c4ccc5c(c4)OCO5)cc3[C@@H]2C[C@@H]1N(C)CC1CCCCC1	-6	-4	-3	.	.	.
SMILES	PLC-gamma1 inh	HGIII-sPLA2 inh	PLCb3 inh	DAGLB inh	sPLA2 confirm	535nm interf	others
Cc1ccc(NCCC(=O)c2cccs2)cc1	-1	4	1	-2	.	.
CCOc1ccc(Br)cc1CC(=O)O	4	2	2	-3	.	.
CCc1cc2c3c(c1)C(C)CC(C)(C)N3C(=O)C2=O (stereo not drawn)	-5	27*	-115	6	12	-4
N#Cc1cccc(NC(=O)OCCCN2CCC3(CCCCC3)C2=O)c1	0	-1	-1	.	.	.
C=CCn1c(O)c(N=NC(=S)Nc2ccccc2F)c2ccccc21	5	20*	3	4	32*	13*
CC(=O)Nc1ccc(N2C(=O)CSC2c2ccc(F)cc2)cc1 (stereo not drawn)	0	4	1	-2	.	.
CC1C=CC=CCCC=CC=CC=CC=CC(OC2O[C@H](C)[C@@H](O)[C@H](N)[C@@H]2O)CC(O)C(C(=O)O)C(O)CC(=O)CC(O)C(O)CCC(O)CC(O)CC(O)CC(=O)OC(C)C(C)C1O (stereo partly drawn)	-26	-11	-32	.	.	.
CC1/C(=N/O)CC(c2ccccc2)NC1c1ccccc1 (stereo not drawn)	1	4	4	-9	.	.
CCN(CC)c1ccc(NC(=O)CSc2nc3ccccc3c(=O)n2-c2ccc(C)cc2)cc1	12*	28*	9	.	30*	-11	PLCgamma1 ctr=-7;PLCb3 confirm=-4;BODIPY interf DR=>122
O=C(NNC(=S)Nc1ccc(F)cc1)C1[C@H]2CCCC[C@@H]12 (stereo partly drawn)	1	25*	-1	.	22*	3
Nc1[nH]c2cc(Cl)ccc2c1C(=O)NCCc1ccc(Cl)cc1	-6	-14	-3	.	.	.
COc1ccc(OC)c(CN2CCN(C(=O)c3cc4ccccc4cc3O)CC2)c1	-47	-53	-72	1	.	.
CCc1ccccc1NC(=O)CCS(=O)(=O)c1ccc(C)cc1	2	20*	1	0	-2	-4
O=C(N/N=C/c1cccc(F)c1)c1c(O)c2c([nH]c1=O)CCCC2	6	4	12*	-1	.	.	PLCgamma1 ctr=-2;PLCb3 confirm=0
O=C1/C(=C\c2ccco2)SC(=S)N1c1ccc(O)cc1	1	-3	-2	-56	.	.
O=[N+]([O-])c1ccc(C2=NN(CCO)C(=Nc3ccc(OC(F)(F)F)cc3)SC2)cc1	0	20*	-2	-5	-1	-12
O=S1(=O)N=C2CCCCCN2C(c2ccc(Br)cc2)N1 (stereo not drawn)	-11	0	-34	1	.	.
COc1ccc2ccccc2c1/C=N/NC(=S)Nc1cc(S(=O)(=O)N2CCOCC2)ccc1N1CCOCC1	-4	1	-9	2	.	.

From PubChem BioAssay
